Measured values from PubChem BioAssay (Tox21).
Records with an inconclusive call do not appear. Values without a mark were called inactive. Calls of active or inactive are those of the source. Calls come from the whole dose curve; as a rule, active = well fitted activation curve with a large enough effect in the repeat runs; inconclusive = weak or mixed curves; inactive = flat fitted curve, though single readings scatter.

Experiment: A CellTox Green Cytotoxicity Assay to monitor cytotoxicity in HepG2 cells - 16 hour (AID 1224876); note: nearly all actives have a fitted effect of over 45% in size
Settings: CellTox Green fluorescence; series mostly up to 76.8 µM; cytotoxicity increase: at the top concentration
Source text: National Center for Advancing Translational Sciences [NCATS]
NIH Chemical Genomics Center [NCGC]
U.S. Environmental Protection Agency [EPA]
National Institutes of Environmental Health Sciences [NIEHS]
National Toxicology Program [NTP]
Cell-based models are critical for drug discovery. Determining the natural cytotoxic effects resulting from test compounds is an essential research activity. A CellTox Green Cytotoxicity Assay to monitor cytotoxicity in real time of continues cell culture during 40 hours of the compound treatment was used to screen Tox21 10K library compounds in HepG2 cells. CellTox Green Cytotoxicity Assay is a nonlytic, homogeneous, biofluorescent method to measure cytotoxicity in cell culture after experimental manipulation. The assay system uses a proprietary asymmetric cyanine dye that is excluded from viable cells but preferentially stains the dead cell's DNA. […] Viable cells produce no appreciable increases in fluorescence. Therefore, the fluorescence signal produced by the binding interaction with dead cell DNA is proportional to cytotoxicity.
The mixture of HepG2 cell suspension and reagents were dispensed at 600cells/6 ul/well in 1536-well tissue culture treated black solid bottom plates using a Multidrop dispenser. After the assay plates were incubated at a 37 C/5% CO2 incubator for 5 hours, 23 nL of compounds dissolved in DMSO, positive and negative controls was transferred to the assay plate by a pintool work station. The plates were incubated at 37 C for 40 hours. The fluorescence intensity were measured at 0h, 8h, 16h, 24h, 32h and 40h time points using ViewLux plate reader during compound treatment.
% is set by controls: 0 for no effect and ±100 for the full control effect; potency is the fitted concentration of half-maximal effect.

For `O=C/C(Cl)=C(/Cl)C(=O)O`, the Potency was “inactive”.
With `Clc1ccc(C(c2ccccc2Cl)C(Cl)(Cl)Cl)cc1` (stereo not given) the Potency was “inactive”.
In the case of `CCC[CH2][Sn]([CH2]CCC)([CH2]CCC)[O]C(=O)c1ccccc1`, the Potency is reported as 0.692 µM (active).
For `CCCCCCCCCCCCCC[P+](CCCCCC)(CCCCCC)CCCCCC` (tested in a mixture with another compound), the Potency was 38.9 µM (active).
With `Clc1ccc(COC(Cn2ccnc2)c2ccc(Cl)cc2Cl)cc1` (stereo not given) the Potency was 54.7 µM (active).
In the case of `CN(C)S(=O)(=O)N(SC(F)(Cl)Cl)c1ccccc1`, the Potency is reported as 12.3 µM (active).
In the case of `O=[N+]([O-])c1cc(C(F)(F)F)c(Cl)c([N+](=O)[O-])c1Cl`, the Potency is reported as 49 µM (active).

First: COC(=O)N(C(=O)N1COC2(C(=O)OC)Cc3cc(Cl)ccc3C2=N1)c1ccc(OC(F)(F)F)cc1 (stereo not given)
Second: CCOc1cc(C(C)(C)C)ccc1C1COC(c2c(F)cccc2F)=N1 (stereo not given)
The “cytotoxicity increase” value of the first is lower: -9.63% [at 35.3 µM] for the first, -3.34% [at 35.3 µM] for the second.

Compared with `C[C@]12CC[C@@H]3c4ccc(OC(=O)N(CCCl)CCCl)cc4CC[C@H]3[C@@H]1CC[C@@H]2O`, `COc1cc(N)c(Cl)cc1C(=O)NC1CN2CCC1CC2` (stereo not given) is lower in “cytotoxicity increase” value: 3.37% [at 35.3 µM] for the first, 0.19% [at 35.3 µM] for the second.

In the case of `CCC(C)c1cc(C(C)(C)C)cc(-n2nc3ccccc3n2)c1O` (stereo not given), the “cytotoxicity increase” value is reported as 3.39% [at 35.3 µM].

First: COP(=S)(OC)Oc1cc(Cl)c(Br)cc1Cl
Second: Oc1cc(Cl)c(Cl)c(Cl)c1
The “cytotoxicity increase” value of the first is lower: 0.58% for the first, 16.6% for the second.

First: C[As+](C)(C)CC(=O)[O-]
Second: CC(=O)[O-].[Tl+]
The “cytotoxicity increase” value of the first is higher: 2.42% for the first, 1.64% for the second.

First: CC(=[OH+])/C=C(/C)[O-].CC(=[OH+])/C=C(\C)[O-].CC(=[OH+])/C=C(\C)[O-].[Al]
Second: CCCN(CC)CC1COC2(CCC(C(C)(C)C)CC2)O1 (stereo not given)
The “cytotoxicity increase” value of the first is lower: -13.1% for the first, 11.8% for the second.

Compared with `CCCN(CCC)CCc1c[nH]c2ccccc12`, `CN(C)CCc1c[nH]c2ccc(O)cc12` is lower in “cytotoxicity increase” value: 0.579% for the first, -1.16% for the second.

First: O=C(Nc1ccc2[nH]ccc2c1)c1cc2cc(F)ccc2n1Cc1cccc(F)c1
Second: CC(=O)Nc1ccc2c(c1)Cc1ccccc1-2
The “cytotoxicity increase” value of the first is higher: -4.02% for the first, -10.2% for the second.

First: CCc1cc(C)cc(CC)c1-c1c(OC(=O)C(C)(C)C)n2n(c1=O)CCOCC2
Second: CC(C)N1C(=O)N(c2ccccc2)CSC1=NC(C)(C)C
The “cytotoxicity increase” value of the first is higher: 4.07% for the first, 1.23% for the second.

Going from `C[C@]12CC[C@H](O)C[C@H]1CC[C@@H]1[C@@H]2C[C@@H](O)[C@]2(C)[C@@H](C3=CC(=O)OC3)CC[C@]12O` to `CC1(C)CC/C(=C/c2ccc(Cl)cc2)C1(O)Cn1cncn1` (stereo not given), the “cytotoxicity increase” value falls from -6.93% to -14%.

Going from `CC(C)CCCCCCCOP(=O)(Oc1ccccc1)Oc1ccccc1` to `CC(C)CCCCCOC(=O)c1ccccc1C(=O)OCCCCCC(C)C`, the “cytotoxicity increase” value falls from 1.04% to -0.16%.

First: NC(=O)CCl
Second: C=CC(=O)N(C)C
The “cytotoxicity increase” value of the first is higher: 2.77% for the first, -9.94% for the second.

First: Cc1cc(Cl)ccc1O[C@H](C)C(=O)O
Second: C[C@@H](Oc1ccc(Cl)cc1Cl)C(=O)O
The “cytotoxicity increase” value of the first is lower: -9.62% for the first, -2.58% for the second.

First: CC(=O)c1ccc(-c2ccccc2)cc1
Second: CN(C)c1ccc(N=Nc2ccccc2)cc1
The “cytotoxicity increase” value of the first is lower: -4.83% for the first, -3.01% for the second.

Going from `COC(=O)N(C(=O)N1CO[C@@]2(C(=O)OC)Cc3cc(Cl)ccc3C2=N1)c1ccc(OC(F)(F)F)cc1` to `CC(C)[C@H](C(=O)O[C@H](C#N)c1cccc(Oc2ccccc2)c1)c1ccc(Cl)cc1`, the “cytotoxicity increase” value rises from -15.2% to -15.1%.

First: COc1ccc(OC)c(C=O)c1
Second: CCS(=O)(=O)c1cccnc1S(=O)(=O)NC(=O)Nc1nc(OC)cc(OC)n1
The “cytotoxicity increase” value of the first is lower: -2.24% for the first, 1.77% for the second.

First: CC(c1ccc(O)cc1)c1ccc(O)cc1
Second: CCCCOP(=O)(CCCC)OCCCC
The “cytotoxicity increase” value of the first is higher: 0.541% for the first, -7.03% for the second.
